{
  "source": "PubChem BioAssay AID1491",
  "about": "(National Center for Advancing Translational Sciences (NCATS), 2009)",
  "note": "“And” between values parts separate entries of the source, which are not always exact repeats. Equal values may be shown once. Results filed as inconclusive are left out. Entries that show only a call come without a potency. The source made the active and inactive calls. Calls come from the whole dose curve; as a rule, active = well fitted inhibition curve with a large enough effect in the main read-out, with a control signal flat; inconclusive = small, poorly fitted or top-dose-only effect, or a change in a side signal; inactive = flat fitted curve, though single readings scatter. Potency is the fitted concentration of half-maximal effect.",
  "data": [
    {"molecular_target": "Neuropeptide S receptor (Homo sapiens) (UniProt Q6W5P4)", "sequence (Q6W5P4 whole entry, looked up)": "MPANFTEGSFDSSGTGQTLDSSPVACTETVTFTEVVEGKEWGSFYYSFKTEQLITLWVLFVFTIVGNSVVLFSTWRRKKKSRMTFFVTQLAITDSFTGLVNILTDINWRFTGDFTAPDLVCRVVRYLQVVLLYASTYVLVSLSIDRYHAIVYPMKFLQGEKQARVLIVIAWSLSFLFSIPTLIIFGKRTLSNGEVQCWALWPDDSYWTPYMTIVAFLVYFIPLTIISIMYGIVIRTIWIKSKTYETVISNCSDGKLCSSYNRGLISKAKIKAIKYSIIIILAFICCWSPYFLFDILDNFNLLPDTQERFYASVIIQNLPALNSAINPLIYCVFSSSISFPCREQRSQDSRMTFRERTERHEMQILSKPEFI", "experiment": "Confirmation Concentration-Response Assay for Antagonists of the Neuropeptide S Receptor: cAMP Signal Transduction", "conditions": "CHO-NPSR cells, cAMP TR-FRET, antagonist mode; series mostly up to 22.3 µM", "method_in_brief": "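LANCE TR-FRET cAMP read-out: 665/620 nm emission ratio, with the 620 nm donor channel also reported, after 2 h RT detection. Stably transfected CHO-NPSR cells got compound titrations and 100 nM NPS in stimulation reagent for 60 min at 37C. IC50 came from Hill fits.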", "values": [
      {"molecule": "CS(=O)(=O)c1nc(-c2ccccc2)cc(C(F)(F)F)n1", "Potency": "7.94 µM (active)"},
      {"molecule": "N=c1c2c(ccn1-c1ccccc1)Oc1ccc3ccccc3c1C2c1ccccc1", "note": "(centres undefined)", "Potency": "2.51 µM (active)"},
      {"molecule": "O=C(CCc1ccccc1)Nc1ncnc2c1C(c1ccccc1)c1c(ccc3ccccc13)O2", "note": "(centres undefined)", "Potency": "3.55 µM (active)"},
      {"molecule": "O=C(N1CCOCC1)C1(c2ccc(Cl)cc2)CCCC1", "Potency": "inactive"},
      {"molecule": "Cc1ccc(S(=O)(=O)Nc2cccc3ncccc23)s1", "Potency": "inactive"},
      {"molecule": "COc1ccc(OC)c(C2C(C(=O)Nc3nc4ccccc4s3)=C(C)NC3=C2C(=O)CCC3)c1", "note": "(centres undefined)", "Potency": "2.82 µM (active)"},
      {"molecule": "CCOC(=O)c1cnc(-n2nc(C)cc2C)nc1NC1CCCC1", "Potency": "inactive"},
      {"molecule": "CN(CC(=O)NCc1ccc(F)cc1)S(=O)(=O)c1cccc2nsnc12", "Potency": "inactive"},
      {"molecule": "c1cncc(-c2nc(-c3ccco3)cs2)c1", "Potency": "inactive"},
      {"molecule": "CCOC(=O)c1cnc(-n2nc(C)cc2C)nc1Nc1ccc(C)cc1", "Potency": "inactive"},
      {"molecule": "Cc1cccnc1NC(=O)c1c(O)c2cccc3c2n(c1=O)CCC3", "Potency": "inactive"},
      {"molecule": "S=C(Nc1ccccn1)c1ccccn1", "Potency": "inactive"},
      {"molecule": "N=C1c2ccccc2CN1c1ccc(N2CCOCC2)c(S(=O)(=O)Nc2ccc(Cl)cc2)c1", "Potency": "4.47 µM (active)"},
      {"molecule": "Cc1nn(C)cc1/C=N/NC(=S)Nc1ccccc1", "Potency": "inactive"},
      {"molecule": "COc1ccc(NC(=O)/C(Cl)=C(/Cl)S(=O)Cc2ccc(C)cc2)cn1", "note": "(centres undefined)", "Potency": "2.24 µM (active)"},
      {"molecule": "C/C(=N\\Nc1ncc(Cl)cc1Cl)c1ccccn1", "Potency": "5.62 µM (active)"},
      {"molecule": "COCCCn1c(SCc2cc(=O)[nH]c3ccccc23)nnc1-c1ccco1", "Potency": "inactive"},
      {"molecule": "O=C(Cc1ccccc1)Nc1ncnc2c1C(c1ccccc1)c1c(ccc3ccccc13)O2", "note": "(centres undefined)", "Potency": "1.58 µM (active)"},
      {"molecule": "Cc1ccc(Nc2cc(C)nn2-c2nc(C)cc(C)n2)cc1", "Potency": "inactive"},
      {"molecule": "CC(C)Cc1nc(N2CCN(C(=O)c3ccccc3)CC2)c(C#N)c2c1CCC2", "Potency": "inactive"},
      {"molecule": "N=c1c2c(ccn1CCCc1ccccc1)Oc1ccc3ccccc3c1C2c1ccccc1", "note": "(centres undefined)", "Potency": "1.58 µM (active)"},
      {"molecule": "CCOc1ccc(N2C(=O)CC(NCCc3ccncc3)C2=O)cc1", "note": "(centres undefined)", "Potency": "inactive"},
      {"molecule": "COc1cccc(C2C(C#N)=C(NC(=O)CCc3ccccc3)Oc3ccc4ccccc4c32)c1", "note": "(centres undefined)", "Potency": "inactive"},
      {"molecule": "Cc1ccc(NC(=S)NNC(C)(C)C)cc1", "Potency": "inactive"},
      {"molecule": "N=c1c2c(ccn1Cc1ccccc1)Oc1ccc3ccccc3c1C2c1ccccc1", "note": "(centres undefined)", "Potency": "2 µM (active)"},
      {"molecule": "CCC(=O)O[C@]1(C(=O)CCl)[C@@H](C)C[C@H]2[C@@H]3CCC4=CC(=O)C=C[C@]4(C)[C@@]3(F)[C@@H](O)C[C@@]21C", "Potency": "11.2 µM (active)"},
      {"molecule": "Cc1ccc2nc3ccc(N4CCCCCCC4)nn3c(=O)c2c1", "Potency": "inactive"},
      {"molecule": "CC1CCCCN1S(=O)(=O)c1ccc(C(=O)Nc2sccc2C(N)=O)cc1", "note": "(centres undefined)", "Potency": "12.6 µM (active) and 14.1 µM (active)"},
      {"molecule": "N#CC(C#N)=c1ccc2c(c1)NC1(CCCCC1)N=2", "Potency": "inactive"},
      {"molecule": "COc1ccccc1C1c2c(ncn(-c3ccccc3)c2=N)Oc2ccc3ccccc3c21", "note": "(centres undefined)", "Potency": "17.8 µM (active)"},
      {"molecule": "O=[N+]([O-])c1ccc(-c2nc(C(Cl)Cl)c3ccccc3n2)cc1", "Potency": "inactive"},
      {"molecule": "O=C(N/N=C/c1ccc([N+](=O)[O-])o1)c1ccc(O)cc1", "Potency": "inactive"},
      {"molecule": "N=c1c2c(ncn1-c1ccccc1)Oc1ccc3ccccc3c1C2c1ccc2c(c1)OCCO2", "note": "(centres undefined)", "Potency": "1.41 µM (active)"},
      {"molecule": "Cc1nnc(NC(=O)c2cccc(S(=O)(=O)N3CCc4ccccc43)c2)s1", "Potency": "inactive"},
      {"molecule": "CCOc1ccc(-n2c(=S)sc3c(=O)[nH]c(SCC(=O)C(C)(C)C)nc32)cc1", "Potency": "7.08 µM (active)"},
      {"molecule": "COc1ccc(O)c(/C=N/Nc2nc(Nc3ccccc3)nc(-n3nc(C)cc3C)n2)c1", "Potency": "inactive"},
      {"molecule": "CCOc1ccc(C2c3c(ncn(-c4ccccc4)c3=N)Oc3ccc4ccccc4c32)cc1OCC", "note": "(centres undefined)", "Potency": "2 µM (active)"},
      {"molecule": "O=C(c1ccccc1-c1nc2ccccc2[nH]1)N1CCCCC1", "Potency": "inactive"},
      {"molecule": "CCc1ccc2oc(-c3cc(N)cc(C)c3O)nc2c1", "Potency": "inactive"}
    ]}
  ]
}
